The list is not random: actives were taken first. Their share in the collection is about 19%.
DT40 TDP1 CPT: qHTS for Inhibitors of human tyrosyl-DNA phosphodiesterase 1 (TDP1): qHTS in cells in presence of CPT; chicken DT40 Tdp1-/-;hTDP1 cells + 20 nM CPT, ATP luminescence, 48 h; Potency, µM (doses to about 46.2 µM), inactives show at the highest dose activity change, negative = growth inhibition, most hits filed as inhibitors; 420,000 tested, 12% active; note: potency is the fitted concentration of half-maximal effect; nearly all actives have a fitted effect of over 55% in size
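Cell growth measured by CellTiter-Glo luminescence after a minimum 48 h, 37 C compound exposure with 20 nM CPT in Tdp1-knockout DT40 cells stably expressing hTDP1, seeded 400/well; qHTS titration format.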
HT1080 IDH1KD tx: qHTS for induction of synthetic lethality in tumor cells producing 2HG: qHTS for the HT-1080-IDH1KD cell line | HT-1080 IDH1 knockdown viability, ATP luminescence, 48 h | Potency, µM (titrated, usually from 46.1 µM), for the others: at the top dose activity, negative = toxicity, usual class: cytotoxic | 360,000 tested, 2% active | AID 686971, 2013;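 note: potency is the fitted concentration of half-maximal effect; 0% = DMSO wells and -100% = cell-free medium wells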
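Assay cells: HT-1080 with IDH1 knockdown, 750 per well, RPMI/5% FBS. Exposure: 48 h at 37 °C following 2 h pre-incubation. Read: CellTiter-Glo luminescence; fitted concentration-response, curve class assigned.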
IL-1B inflam inh: qHTS for Inhibitors of Inflammasome Signaling: IL-1-beta AlphaLISA Primary Screen | AID 743279, 2014 | activity change, % at 57.5 µM | 360,000 tested, 4.7% active | THP-1 LPS/ATP IL-1B secretion, AlphaLISA, 16 h; hits give low values; in the data active = activity change below about -50%; inconclusive = mostly about -30% to -49%
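Secreted IL-1B measured by AlphaLISA bead assay after 16 h compound exposure of THP-1 cells; compounds (final up to 57.5 uM) added 1 h before LPS (250 ng/mL) and ATP (1.25 mM) stimulation; lower signal means less secretion.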
HT1080-NT tox: qHTS for induction of synthetic lethality in tumor cells producing 2HG: qHTS for the HT-1080-NT fibrosarcoma cell line; HT-1080-NT fibrosarcoma viability, CellTiter-Glo ATP luminescence, 48 h; Potency, µM (titrated, usually from 46.1 µM), for the others: at the top dose activity, negative = less viability, usual class: cytotoxic; 360,000 tested, 1.6% active; AID 686970, 2013;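 note: NT is the 2HG producing partner of a matched IDH1 knockdown line; potency is the fitted concentration of half-maximal effect; 0% = DMSO-treated cells and -100% = media-only wells without cells; nearly all actives have a fitted effect of over 55% in size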
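Viability by CellTiter-Glo luminescence after 48 h compound exposure at 37C of HT-1080-NT cells (750/well, RPMI, 5% FBS). % activity scaled between DMSO wells and medium-only wells, then curve-fitted and categorized by curve class.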
ELG1 DNA repair: qHTS screen for small molecules that inhibit ELG1-dependent DNA repair in human embryonic kidney (HEK293T) cells expressing luciferase-tagged ELG1; HEK293T ELG1-luciferase reporter, luminescence, 16 h; DNA damage induced by 5-fluorouridine; Potency, µM (top dose mostly 46.1 µM), for inactives: at the highest dose activity change, negative = inhibition, actives largely listed as inhibitors; 330,000 tested, 2.3% active; AID 504467, 2011; note: potency is the fitted concentration of half-maximal effect; nearly all actives have a fitted effect of over 55% in size
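In this reporter screen, reduction of luminescence relative to DMSO vehicle indicated activity. Compounds and 5-fluorouridine were added together to 2,000 cells per well, incubated for 16 hr at 37 °C, then developed with ONE-Glo.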
DT40 TDP1 no CPT: qHTS for Inhibitors of human tyrosyl-DNA phosphodiesterase 1 (TDP1): qHTS in cells in absence of CPT; 420,000 tested, 15% active; Potency, µM (doses to about 46.2 µM), without a hit: at the highest dose activity change, negative = growth inhibition, hits mostly inhibitors; AID 686978, 2013; DT40 Tdp1-/- hTDP1 cells, no CPT, ATP luminescence, 48 h; note: potency is the fitted concentration of half-maximal effect; nearly all actives have a fitted effect of over 55% in size
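Growth kinetics read by CellTiter-Glo luminescence after ≥48 hr at 37 °C. Cells: DT40 Tdp1-/- stably carrying human TDP1, 400 per well, compound exposure in the absence of CPT (DMSO vehicle).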
* marks the source's active call; other numbers are inactive results; ? = inconclusive; . = no result shown; [ ] = another dose, or the depositor's remark. Unless noted, calls come from the whole dose curve; as a rule, active = well fitted curve in the direction sought with a large enough effect; inconclusive = small, poorly fitted or top-dose-only effect, or another doubt; inactive = no such curve, though single readings can be large; an effect the other way counts as inactive or inconclusive. Unless noted, % is set by controls: 0 for no effect and ±100 for the full control effect.

SMILES | DT40 TDP1 CPT | HT1080 IDH1KD tx | IL-1B inflam inh | HT1080-NT tox | ELG1 DNA repair | DT40 TDP1 no CPT
COc1ccc(CNC(=O)CN2C(=O)NC3(CCCCCCC3)C2=O)cc1 | 2% | 10% | -4 | 3% | 0% | -14%
O=C(N/N=C/c1coc2ccc(Cl)cc2c1=O)c1ccc(O)cc1 | ? | -9% | -4 | -6% | ? | -19%
CCc1ccccc1Nc1nn2c(=O)c3ccc(C(=O)NCc4ccccn4)cc3nc2s1 | ? | 0.029µM* | -14 | 0.26µM* | ? | 12µM*
COc1ccc(CCNC(=O)C2CCN(c3nc4ccccc4nc3C(F)(F)F)CC2)c(OC)c1 | -29% | . | . | . | . | ?
CC1Oc2ccc(C#N)cc2N(Cc2cccc(F)c2)C1=O (stereo not given) | 4% | 16% | 6 | 0% | . | -16%
Cc1cccc(CN2CCN([C@H]3CS(=O)(=O)N[C@@H]3COCc3ccccc3)CC2)c1 | 18µM* | -17% | 14 | -2% | . | 16µM*
CCOC(=O)[C@]12CCCC=C1N(CCC1=CCCCC1)C(=O)[C@H](CC(=O)NCc1cccc(C(F)(F)F)c1)C2 | 18µM* | ? | -15 | ? | . | ?
COc1ccc(NC(=O)C2CCCNC2)cc1OCC(C)C (stereo not given) | ? | ? | -28 | -25% | 10% | ?
CCO[C@@H]1OC(C(=O)NCc2ccccc2)=C[C@H](c2cn(C(C)=O)c3ccccc23)[C@H]1CCCO | ? | -6% | -54* | -2% | 6% | 18µM*
Cc1nc2ccccc2n1CC(O)COc1ccccc1Cl (stereo not given) | 18µM* | -12% | -8 | -13% | ? | 9.2µM*
N#Cc1cccc(NC(=O)C2CCN(S(=O)(=O)c3ccc4[nH]c(=O)ccc4c3)CC2)c1 | -5% | . | . | . | . | -15%
COc1ccccc1-c1nc(-c2ccccc2)[nH]c(=O)c1C#N | -8% | 1% | 10 | 6% | 3% | -2%
NC(=S)N=Nc1c(O)[nH]c2ccccc12 | 13% | 0% | -10 | -2% | -9% | -10%
O=C(CS(=O)(=O)c1ccccc1)N1CCN(c2ccccc2)CC1 | -3% | 3% | -2 | 12% | ? | -11%
COC(=O)c1c(NC(=O)/C=C/C(=O)O)sc(C)c1-c1ccc(C)c(C)c1 | ? | ? | -95* | ? | -6% | ?
S=C(Nc1ccc(Nc2ccccc2)cc1)NC1CCCCCC1 | 23µM* | ? | -79* | ? | ? | 16µM*
c1ccc(C(c2ccccc2)N2CC[C@@]3(CCCNC3)C2)cc1 | ? | . | . | . | . | 26µM*
COc1ccc(/C=C/c2cnccn2)cc1OC | -22% | . | . | . | . | -25%
CCN(C(=O)C1CCC(CNS(=O)(=O)c2cccc3nsnc23)CC1)c1cccc(C)c1 (stereo not given) | ? | . | . | . | . | 21µM*
COc1ccc([C@H]2CC(=O)C=C(c3cccc(CO)c3)C2)cc1 | ? | 3% | -8 | 0% | -27% | ?
O=C(O)c1ccc(NCCC2=CCCCC2)c([N+](=O)[O-])c1 | 4% | 1% | 15 | 1% | 1% | 0%
COc1ccc(Nc2nc3ccccc3s2)cc1 | -8% | 2% | -16 | -1% | ? | 4%
CCOC(=O)C(C)NC(=O)c1c(C)oc2ncn(CC(C)C)c(=O)c12 (stereo not given) | ? | . | . | . | . | 23µM*
Cc1cccc(N2CCN(C(=O)Cn3cnc4sc(C)c(S(=O)(=O)N5CCN(c6ncccn6)CC5)c4c3=O)CC2C)c1 (stereo not given) | 16µM* | . | . | . | . | 15µM*
CN(c1cccc(NC(=O)c2ccc(Cl)c(S(=O)(=O)N3CCOCC3)c2)c1)S(C)(=O)=O | ? | 4% | -8 | -1% | 23µM* | 12µM*
SMILES | DT40 TDP1 CPT | HT1080 IDH1KD tx | IL-1B inflam inh | HT1080-NT tox | ELG1 DNA repair | DT40 TDP1 no CPT
CCCc1[nH]nc2c1C(c1cccnc1)C(C#N)=C(N)O2 (stereo not given) | 11% | 13% | -15 | 20% | ? | 2%
Cc1ccc2c(=O)c(C(=O)c3cccc(Cl)c3)cn(CC(=O)Nc3ccccc3C(F)(F)F)c2n1 | -2% | . | . | . | . | -4%
CCC(=O)N1CCN(c2ccccc2NC(=O)COc2cc(C)ccc2C(C)C)CC1 | 16µM* | ? | -95* | ? | ? | 23µM*
CCN(CC)c1ccc(NC(=O)CCNS(=O)(=O)c2ccc3c(c2)CCC(=O)N3)c(C)c1 | ? | -4% | 30 | 2% | -6% | 16µM*
COc1cccc(C(c2c(N)[nH]c(=S)[nH]c2=O)c2c(N)[nH]c(=S)[nH]c2=O)c1 | 13% | 17% | 3 | 14% | -12% | 10%
CC(=O)c1cccc(NC(=O)c2oc(=O)c3ccccc3c2-c2ccccc2)c1 | -15% | . | . | . | . | -17%
Cc1ccc(S[C@@H](CCN2CC[C@H](C)CCC2=O)c2ccccc2)cc1 | ? | -1% | ? | -8% | 2% | 16µM*
CCCCN(C(=O)c1c(CC)noc1C)c1c(N)n(CCCC)c(=O)[nH]c1=O | -17% | 12% | 15 | 4% | 7% | -20%
CC(O)(c1cccc(F)c1)c1nc(-c2ccncc2)cs1 (stereo not given) | 15µM* | ? | 15 | ? | . | 18µM*
COC1CCCN(Cc2cn(C)nc2-c2ccc(Oc3ccccc3)cc2)C1 (stereo not given) | -15% | -5% | ? | -18% | 11% | -27%
COC(=O)c1cc(NC(=O)c2ccccc2)c(=O)oc1/C=C/Nc1ccc(Oc2ccccc2)cc1 | -25% | 2% | 18 | 7% | 3% | 23µM*
CCCN1C(=O)C(O)(CC(=O)c2ccc(OC)c(OC)c2)c2ccccc21 (stereo not given) | ? | . | . | . | . | 16µM*
Cc1cn2c(=O)cc(COc3cccc(NC(=O)c4ccccc4Cl)c3)nc2s1 | ? | . | . | . | . | 13µM*
Cc1ncc2c(c1CNC(=O)/C=C/c1cccs1)CCN(C(=O)c1ccc3c(c1)OCCO3)C2 | 8%[9.04 µM] | . | . | . | . | -3%
